# According to PubChem BioAssay AID624405 (Broad Institute, 2012):
# The campaign covered roughly 1,900 compounds. About 250 (13%) were called active. Roughly 4% stayed inconclusive and do not appear here.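 How the source made its calls: active means fitted curve reaches 40% rescue activity at or below the top valid dose, in every test run; inconclusive means test runs disagree, some active and some inactive; inactive means every run misses the threshold or moves the wrong way.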 A selection follows. Where a call stands in place of a potency, no number is given. Potency and affinity values are given separately.
# Test: suppressors of statin myotoxicity in myotubes, dose response, cell-based, C2C12 myotubes, ATP luminescence, cherry pick (AID 624405);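 further: myotubes are challenged with simvastatin at 10 µM to lower ATP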
# Conditions: C2C12 myotubes + simvastatin, 48 h, scaled: DMSO wells 0, geranylgeraniol wells 100; series mostly up to 19.5 µM
row,SMILES,outcome
1,CCN(C(C)=O)c1cccc2ccccc12,inactive
2,CC1CCCN(S(=O)(=O)c2ccc(NC(=O)C3CCN(C(=O)c4ccco4)CC3)cc2)C1 (stereo unspecified),inactive
3,CCC1CCCCN1S(=O)(=O)c1ccc(NC(=O)C2CCN(C(=O)c3ccco3)CC2)cc1 (stereo unspecified),inactive
4,CCC(C)NS(=O)(=O)c1ccc(NC(=O)C2CCN(C(=O)c3ccco3)CC2)cc1 (stereo unspecified),inactive
5,CC1CCN(S(=O)(=O)c2ccc(NC(=O)c3ccco3)cc2)CC1,inactive
6,C[C@@H]1CCCCO[C@@H](CN(C)C(=O)Nc2cccc3ccccc23)[C@H](C)CN([C@H](C)CO)C(=O)c2cc(NC(=O)c3ccncc3)ccc2O1,inactive
7,C[C@H]1CN([C@@H](C)CO)S(=O)(=O)c2ccc(-c3ccc(C(=O)N(C)C)cc3)cc2O[C@@H]1CN(C)C(=O)Cc1ccccn1,inactive
8,CCOc1ncnc2c1[nH]c1ccccc12,inactive
9,COc1ccc(CN(C)C[C@@H]2Oc3ccc(NC(=O)CCC(F)(F)F)cc3CC(=O)N([C@H](C)CO)C[C@H]2C)cc1,inactive
10,COc1ccc(S(=O)(=O)Nc2ccc3c(c2)C(=O)N([C@H](C)CO)C[C@H](C)[C@@H](CN(C)S(=O)(=O)c2ccc(F)cc2)OCCCC[C@@H](C)O3)cc1,inactive
11,O=C(O)CCC(=O)OCC1CCCCC1,inactive
12,CC(C)NC(=O)Cn1c(=O)n(CC(=O)N2CCCCC2)c(=O)c2sccc21,inactive
13,C[C@H]1CN([C@@H](C)CO)C(=O)c2cc(C#CC3CC3)cnc2O[C@@H]1CN(C)S(C)(=O)=O,inactive
14,C[C@@H]1CN([C@H](C)CO)C(=O)c2cc(NS(C)(=O)=O)ccc2O[C@@H](C)CCCCO[C@@H]1CN(C)S(=O)(=O)c1ccc(Cl)cc1,inactive
15,O=c1c2c([nH]c3ccc(Br)cc13)CCCC2,inactive
16,O=C(CCn1cccc1)NC1CCCc2ccccc21 (stereo unspecified),inactive
17,Cc1ccc(CN(C(=O)c2ccco2)C(C(=O)NC2CCCC2)c2ccc(N3CCOCC3)cc2)cc1 (stereo unspecified),inactive
18,COc1ccc(NC(=O)Nc2ccc3c(c2)C(=O)N([C@H](C)CO)C[C@H](C)[C@@H](CN(C)Cc2ccc(C(F)(F)F)cc2)OCCCC[C@H](C)O3)cc1,inactive
19,Cc1ccc(S(=O)(=O)N(C)C[C@@H]2Oc3c(NC(=O)Nc4ccccc4)cccc3C(=O)N([C@H](C)CO)C[C@H]2C)cc1,inactive
20,Cc1ccc(S(=O)(=O)N(C)C[C@@H]2Oc3c(NC(=O)Nc4ccccc4)cccc3C(=O)N([C@@H](C)CO)C[C@@H]2C)cc1,inactive
21,C[C@@H]1CN([C@H](C)CO)C(=O)c2cccc(NC(=O)Nc3ccccc3)c2O[C@@H]1CN(C)S(=O)(=O)c1ccccc1,inactive
22,Cc1ccc(S(=O)(=O)N(C)C[C@@H]2Oc3c(NC(=O)Nc4ccccc4)cccc3C(=O)N([C@H](C)CO)C[C@@H]2C)cc1,inactive
23,c1cnc2ccc(C(c3nnnn3C3CCCC3)N3CCN(c4nc5ccccc5s4)CC3)cc2c1 (stereo unspecified),inactive
24,CC(C)NC(=O)CN1C(=O)NC(CCc2ccccc2)C1=O (stereo unspecified),inactive
25,CCCn1c2c(c(O)c(C(=O)NC)c1=O)CCCC2,inactive
26,C[C@H]1CN([C@@H](C)CO)S(=O)(=O)c2ccc(C#CC3CCCCC3)cc2O[C@H]1CN(C)C(=O)Cc1ccncc1,inactive

row,SMILES,outcome
1,COc1ccc(S(=O)(=O)N2CCOCC2)cc1NC(=O)CSc1ncccn1,inactive
2,Cc1c(N=Cc2c(O)n(Cc3ccco3)c(=O)c3ccccc23)c(=O)n(-c2ccccc2)n1C,inactive
3,CCOC(=O)C1CCN(S(=O)(=O)c2nc3nc(C)cc(C)n3n2)CC1,inactive
4,O=C(NNC(=O)c1ccncc1)Nc1ccc(N=Nc2ccccc2)cc1,inactive
5,COc1ccc(C#Cc2ccc([C@H]3[C@H]4CN(C(=O)c5ccncc5)CCCCN4[C@H]3CO)cc2)cc1,inactive
6,C[C@@H]1CN([C@@H](C)CO)C(=O)c2cc(NS(=O)(=O)c3cccs3)ccc2O[C@@H]1CN(C)Cc1ccc2c(c1)OCO2,inactive
7,C[C@H]1CN([C@@H](C)CO)C(=O)c2cccc(NS(=O)(=O)c3cccs3)c2O[C@@H]1CN(C)C(=O)Nc1ccc(C(F)(F)F)cc1,inactive
8,Cc1cccc(OCC(=O)Nc2cc(C)ccc2O)c1,inactive
9,COc1ccccc1-c1noc(-c2ccncc2)n1,inactive
10,Cc1ccc(-c2noc(-c3cccs3)n2)cc1,inactive
11,Cc1ccc(C(=O)OCC(=O)Nc2ccc3c(c2)OCO3)cc1S(=O)(=O)N1CCOCC1,inactive
12,CCOC(=O)C(C)n1nc(/C=C/c2ccccc2)ccc1=O (stereo unspecified),inactive
13,C[C@@H]1CN([C@@H](C)CO)C(=O)Cc2cc(NC(=O)Cc3cn(C)c4ccccc34)ccc2O[C@H]1CN(C)Cc1ccc(Oc2ccccc2)cc1,inactive
14,O=C(Nc1nc2c(s1)CCCC2)c1ccc(Br)o1,inactive
15,C[C@H](CO)N1C[C@H](C)[C@@H](CN(C)S(=O)(=O)c2cn(C)cn2)Oc2ccc(NC(=O)Nc3ccc(C(F)(F)F)cc3)cc2C1=O,inactive
16,C[C@H](CO)N1C[C@H](C)[C@@H](CN(C)S(=O)(=O)c2ccc(Cl)cc2)Oc2c(NC(=O)Nc3ccc(C(F)(F)F)cc3)cccc2C1=O,inactive
17,C[C@H](N)c1nnc(SCC(=O)c2ccc(Cl)cc2)o1,inactive
18,CC(C)CC#Cc1cnc2c(c1)C(=O)N([C@@H](C)CO)C[C@@H](C)[C@H](CN(C)S(=O)(=O)c1cccs1)O2,inactive
19,CCn1c(CSc2nc(C)cc(C)n2)nnc1SCC(=O)Nc1nc(-c2ccccc2)cs1,inactive
20,COc1ccc(S(=O)(=O)Nc2cccc3c2O[C@H](CN(C)S(=O)(=O)c2ccc(Cl)cc2)[C@H](C)CN([C@@H](C)CO)C3=O)cc1,inactive
21,CCOc1ccccc1C(=O)n1nc(C)cc1C,inactive
22,CCOC(=O)Cn1c(=O)c2c(nc3n2CCN3Cc2ccccc2)n(C)c1=O,inactive
23,CCCCOC(=O)Cn1c(=O)c2c(nc3n2CCCCN3c2ccc(C)cc2)n(C)c1=O,inactive
24,O=C1c2ccccc2C(=O)N1CCC1=CCCCC1,inactive
25,C[C@@H]1CN([C@H](C)CO)C(=O)c2cccc(NS(=O)(=O)c3cccs3)c2O[C@@H]1CN(C)S(=O)(=O)c1cccs1,inactive
26,Fc1ccccc1OCCCN1CCOCC1,inactive

row,SMILES,outcome
1,C[C@H]1CN([C@@H](C)CO)C(=O)c2cc(/C=C/c3ccccc3)cnc2O[C@@H]1CN(C)C(=O)Nc1ccccc1F,inactive
2,C=CCSc1nc(C)c2cc(C)cc(C)c2n1,inactive
3,CC(C)(CSc1ncccn1)NS(=O)(=O)c1ccccc1,inactive
4,O=S(=O)(NCc1csc(-c2cccs2)n1)c1cccc(C(F)(F)F)c1,inactive
5,COc1ccc(NC(=O)N(C)C[C@H]2OCCCC[C@H](C)Oc3ccc(NS(=O)(=O)c4c(C)noc4C)cc3C(=O)N([C@@H](C)CO)C[C@H]2C)cc1,inactive
6,Cc1cc(C)n(C(=O)c2ccc(S(=O)(=O)NCC3CCCO3)cc2)n1 (stereo unspecified),inactive
7,C[C@@H]1CN([C@@H](C)CO)C(=O)c2cccc(NC(=O)C3CCCCC3)c2O[C@H]1CN(C)S(=O)(=O)c1ccc(Cl)cc1,inactive
8,C[C@@H]1CCCCO[C@@H](CN(C)Cc2ccc(Cl)c(Cl)c2)[C@H](C)CN([C@@H](C)CO)C(=O)c2cc(NC(=O)Cc3ccccc3)ccc2O1,inactive
9,O=c1cc(CN2CCN(Cc3ccccc3)CC2)c2cc3c(cc2o1)CCC3,inactive
10,Cc1sc2nc3ccc(N4CCCCC4)nn3c(=O)c2c1C,inactive
11,Cc1cccn2c(=O)c3cc(C(=O)NCCC4=CCCCC4)n(C)c3nc12,inactive
12,CN(C)C(CNC(=O)NC1CCCCC1)c1cccnc1 (stereo unspecified),inactive
13,C[C@@H]1CN([C@@H](C)CO)C(=O)c2cc(NC(=O)Nc3ccc(F)cc3)ccc2O[C@@H](C)CCCCO[C@H]1CN(C)Cc1ccncc1,inactive
14,COC(=O)c1cc(OC)c(OC)cc1NC(=O)Nc1cccc(C(C)=O)c1,inactive
15,C[C@H]1CN([C@@H](C)CO)C(=O)Cc2cc(NC(=O)Cc3ccccc3)ccc2O[C@@H]1CN(C)Cc1ccc(Oc2ccccc2)cc1,inactive
16,O=C(COc1cccc(C(F)(F)F)c1)Nc1ccc(S(=O)(=O)N2CCCC2)cc1,inactive
17,O=C(OCCOc1ccc(Br)cc1)c1cnccn1,inactive
18,O=C(c1cnccn1)N1CCN(C/C=C/c2ccccc2)CC1,inactive
19,C[C@H]1CN([C@@H](C)CO)C(=O)c2cc(NC(=O)C3CC3)ccc2O[C@@H]1CN(C)CC1CCCCC1,inactive
20,C[C@H](CO)N1C[C@H](C)[C@H](CN(C)Cc2ccc(C(F)(F)F)cc2)Oc2c(NC(=O)Nc3cccc4ccccc34)cccc2C1=O,inactive
21,C[C@@H]1CN([C@H](C)CO)C(=O)c2cc(NC(=O)Nc3cccc4ccccc34)ccc2O[C@@H](C)CCCCO[C@@H]1CN(C)Cc1ccc2c(c1)OCO2,inactive
22,COc1ccc(NC(=O)Nc2ccc3c(c2)C(=O)N([C@@H](C)CO)C[C@H](C)[C@@H](CN(C)Cc2ccc(C(F)(F)F)cc2)OCCCC[C@H](C)O3)cc1,inactive
23,C[C@@H]1CN([C@@H](C)CO)C(=O)c2cccc(NC(=O)C3CCOCC3)c2O[C@@H]1CN(C)S(=O)(=O)c1cn(C)cn1,inactive
24,COC(=O)[C@H]1[C@H](CO)[C@H]2Cn3c(ccc(C4=CCCCC4)c3=O)[C@H]2N1CC1CCCCC1,inactive
